Source: PubChem BioAssay AID686979 (National Center for Advancing Translational Sciences (NCATS), 2013)
In all, about 420,000 compounds went through this assay and about 50,000 (12%) were called active. A call without a number means that no potency is given here. Roughly 26% stayed inconclusive and do not appear here. Calls follow the shape of the dose curve; as a rule, active = well fitted inhibition curve with a large enough effect; inconclusive = small, poorly fitted or top-dose-only effect; inactive = flat fitted curve, though single readings scatter. The sample as a whole holds a higher share of actives than the screen did.

Experiment: qHTS for Inhibitors of human tyrosyl-DNA phosphodiesterase 1 (TDP1): qHTS in cells in presence of CPT; also: nearly all actives have a fitted effect of over 55% in size
Conditions: chicken DT40 Tdp1-/-;hTDP1 cells + 20 nM CPT, ATP luminescence, 48 h; series mostly up to 46.2 µM
Outline: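 Chicken DT40 Tdp1-/- cells stably complemented with human TDP1 were seeded at 400 cells/well in medium containing 20 nM camptothecin, exposed to pin-transferred compounds, and grown at 37 °C for at least 48 hr. Viability was read as ATP luminescence.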
Potency is read from the fitted curve at half-maximal effect.

SMILES	Potency
Cc1ccc(CNC(=O)c2ccc(CS(=O)Cc3cccc(Cl)c3)o2)cc1 (stereo not given)	inactive
CCCOc1ccc(Cn2c(O)cc(=O)[nH]c2=O)cc1	inactive
CC(Oc1ccc(Cl)cc1)c1ccnn1S(C)(=O)=O (stereo not given)	inactive
C=CCn1c(P(C)(=O)O)nc2ccccc21	inactive
Cc1c(Cl)c([N+](=O)[O-])nn1CC(=O)NCCCN1CCOCC1	inactive
CCCn1nc(C(=O)OCc2nc(N)nc(Nc3ccccc3C)n2)c2ccccc2c1=O	inactive
COc1ccc(/C=C2/C(=O)N(c3ccccc3)N=C2C)c(OC)c1	inactive
O=[N+]([O-])c1cc(S(=O)(=O)N2CCCC2)ccc1NN=C1CCCC1	inactive
Cc1ccc(N(C(=O)c2ccc(CN3CCOCC3)o2)C(C(=O)NCCC(C)C)c2cccs2)c(C)c1 (stereo not given)	inactive
O=S(=O)(NCCS(=O)(=O)N1CCN(c2ccccc2)CC1)c1ccc(Cl)cc1	inactive
O=C(CN1CCN(C(=O)c2ccco2)CC1)Nc1ccc2c(c1)OCO2	inactive
CC1(C)CC(N2CCN(C(c3ccccc3)c3ccccc3)CC2)=CC(=[N+]2CCCCC2)C1	0.164 µM (active)
COc1ccc(-c2oc3ncnc(NCCCO)c3c2-c2ccc(OC)cc2)cc1	20.6 µM (active)
O=C(CSc1nnc(-c2ccccn2)n1-c1ccccc1)Nc1ccc2c(c1)OCO2	inactive
O=C(C1CCCN(S(=O)(=O)c2ccccc2)C1)N1CCN(c2ccc(F)cc2)CC1 (stereo not given)	11.6 µM (active)
Cn1c(Nc2cccc(Cl)c2)nc2ccccc21	inactive
CCC(O)CNc1nc(-n2nc(C)cc2C)nc2sc3c(c12)CC(C)(C)OC3 (stereo not given)	11.6 µM (active)
CSCCC(NC(=O)c1ccccc1)C(=O)N1CCCCCCC1 (stereo not given)	inactive
O=C(Nc1ccc(S(=O)(=O)N2CCCCC2)cc1)c1cnccn1	inactive
CCc1ccc2ncc3c(-c4ccc(C)cc4)nn(CC(=O)NCc4ccccc4)c3c2c1	inactive
COC(=O)c1ccc(NCC(=O)c2ccccc2)cc1	inactive
CC(=O)N(CN1C(=O)C2C3C=CC(C3)C2C1=O)c1cccc(Cl)c1 (stereo not given)	inactive
COc1ccc(CN2CC[C@H]3C=CC[C@@H](C(=O)N4CCOCC4)[C@H]3C2=O)cc1OC	inactive
C[C@H]1CN([C@@H](C)CO)S(=O)(=O)c2ccc(-c3cccc(F)c3)cc2O[C@@H]1CN(C)C	inactive
C/C(=N/NC(=S)Nc1ccccc1)c1ccc2c(c1)OCO2	0.82 µM (active)
CCn1cc(/C=C(\NC(=O)c2ccc(C)cc2)C(=O)NCCN2CCOCC2)c2ccccc21	inactive
CCCc1nnc(SCC(=O)Nc2ccc(C(=O)OCC)cc2)o1	23.1 µM (active)

SMILES	Potency
Cc1ccc(S(=O)(=O)c2cn(Cc3ccccc3)c3cc(N4CCCC4)c(F)cc3c2=O)c(C)c1	20.6 µM (active)
CC1CN/C(=C\C(=O)c2ccc(Br)cc2)C(=O)N1 (stereo not given)	inactive
CN=C1C=C/C(=N/N=c2\ccn(O)cc2C)C=C1C	inactive
Cc1sc2nc(-c3ccccc3F)oc(=O)c2c1C	inactive
CN=C1S/C(=C\c2c(OC)cc(OC)cc2OC)C(=O)N1C	inactive
CCOC(=O)c1c(C)oc(C)c(C(=O)OCC)c1=O	inactive
COc1ccc(CCN2CNc3c(c(=O)n(C)c(=O)n3C)C2)cc1OC	inactive
N/C(=N\OC(=O)N1c2ccccc2Sc2ccccc21)c1ccc(Br)cc1	20.6 µM (active)
Nc1nonc1-c1nc2ccccc2n1Cc1ccc(F)cc1	16.4 µM (active)
Cc1ccc(Cl)cc1NC(=O)C1CCCN(c2cnccn2)C1 (stereo not given)	inactive
O=C(Nc1cccc(-c2nc3ccccc3[nH]2)c1)c1ccc(C(=O)Nc2cccc(-c3nc4ccccc4[nH]3)c2)cc1	18.4 µM (active)
COc1ccc(S(=O)(=O)N2C[C@H]3CON(C)[C@H]3C[C@H]2c2cccc(Br)c2)cc1	inactive
CSc1nc(-c2ccccc2)nc(C(Cl)Cl)n1	1.16 µM (active)
Cc1ccc(C2(C)NC(=O)N(CC(=O)Nc3ccccc3C(=O)N3CCCCC3)C2=O)cc1 (stereo not given)	inactive
CCCNC(=O)c1onc(CSc2ccc(F)cc2)c1C(=O)NC(C)C	inactive
COc1ccc(Cl)cc1NC(=O)CCC(=O)c1ccc(C)cc1	inactive
CCC(=O)N1CCCC1(C)C(=O)Nc1ccc2c(c1)CCN2C(C)=O (stereo not given)	inactive
O=C(CCN1C(=O)[C@H]2CC=CC[C@H]2C1=O)NCc1nc(-c2ccccc2)no1	inactive
CCOc1ccccc1CNC(=O)c1ccc2c(c1)nc1n2CCC(C)C1 (stereo not given)	inactive
CN(C)S(=O)(=O)c1ccc(N2CCCC2)c(C(=O)Nc2cccc(F)c2)c1	inactive
CCc1cccc(C)c1NS(=O)(=O)c1ccc(-c2cc(C)no2)s1	0.411 µM (active)
Cc1ccc(CNC(=O)[C@@H](NC(=O)Cc2ccccc2)C(C)C)cc1	inactive
O=C(NC1CCCCC1)C1CC(=O)N(CCc2ccccc2)C1 (stereo not given)	inactive
CC1CCC(NC(=O)C2c3ccccc3C(=O)N2Cc2ccc3c(c2)OCO3)CC1 (stereo not given)	inactive
CC(C)CCN1CCC(C)(NC(=O)c2ccccc2)C1=O (stereo not given)	inactive
Cc1ccsc1C(=O)OCC(=O)Nc1cccc(F)c1	inactive
O=C(O)C1CCCN(CCC=C(c2ccccc2)c2ccccc2)C1 (stereo not given)	inactive

SMILES	Potency
CCSc1nnc2c(n1)OC(c1ccc(OCC(=O)O)cc1)Nc1ccccc1-2 (stereo not given)	inactive
COc1ccccc1N1CCN(C(=O)c2cc(=O)c3cc(C)ccc3o2)CC1	14.6 µM (active)
Cc1ccc(NC(=O)COC(=O)CN2CCSC2=O)cc1F	inactive
COc1ccc(NC(=O)c2cnc(Nc3ccc(C)c(Cl)c3)c3ccccc23)cc1OC	inactive
Cc1cccc(-c2cnc(C(O)c3ccc4ccccc4c3)[nH]2)c1 (stereo not given)	20.6 µM (active)
Cc1ccc(CCNC(=O)c2ccc(CS(=O)(=O)Cc3cccc(C)c3)o2)cc1	23.1 µM (active)
CCN1C(=NCCc2cccnc2)N[C@@H](c2ccccc2)[C@H](C(=O)OC)[C@H]1C	inactive
CCOC(=O)C1=C(CN2CCc3ccccc32)NC(=O)NC1c1cc(C)ccc1C (stereo not given)	17.8 µM (active)
CS(=O)(=O)c1cccc(-c2ccc3nncn3c2)c1	inactive
Cc1cc(C)c(C#N)c(SCC(=O)N(CC(C)C)C2CCS(=O)(=O)C2)n1 (stereo not given)	inactive
Cc1ccc(C)c(S(=O)(=O)Nc2cccc(-n3cnnn3)c2)c1	inactive
CN(C(=O)CSc1nnc(-c2n[nH]c3ccccc23)o1)c1ccccc1	inactive
O=C(O)c1cccc(N=NN2CCCCCC2)c1	inactive
COc1ccc(NC(=O)CC2C(=O)NC3CCCCC3N2C(=O)c2ccc(F)cc2)cc1 (stereo not given)	inactive
COc1ccc(OCC(O)CN(C)C(=O)C(C)Oc2ccccc2)cc1 (stereo not given)	inactive
CC(NC(=O)C(=O)N/N=C/c1ccc(Cl)cc1)c1ccccc1 (stereo not given)	inactive
CC1CN(C(=O)c2cccc(NS(=O)(=O)c3ccc(Br)cc3)c2)CC(C)O1 (stereo not given)	inactive
CCc1noc(C)c1C(=O)N1CCN(S(=O)(=O)c2cccc(C(F)(F)F)c2)CC1	inactive
CCc1ccc(S(=O)(=O)NCC(O)COc2ccc(OC)cc2)cc1 (stereo not given)	inactive
Brc1ccccc1C1Nc2cccc3cccc(c23)N1	inactive
COc1ccc(CCC(=O)N2CCN(S(=O)(=O)c3ccc(OC)cc3)CC2)cc1	inactive
Brc1nc2ncnc(NCc3ccco3)c2[nH]1	inactive
O=C(Nc1ccccc1Cl)NC1(C(=O)N2CCOCC2)CCCCC1	inactive
O=C(CSCc1c(Cl)cccc1Cl)NN1C(=O)c2ccccc2C1=O	inactive
CCOC(=O)c1ccccc1NC(=O)CCc1c(C)nc2c(c1C)c(=O)n(C)c(=O)n2C	inactive
Cc1ccc(OCCOc2cccc(/C=N/NC(N)=O)c2)cc1	inactive
Cc1cc(NS(=O)(=O)c2ccc(NC(=O)C(C)Oc3cccc(C)c3C)cc2)nc(C)n1 (stereo not given)	inactive

SMILES	Potency
O=C(c1ccc2c(c1)OCO2)N1CCN(C(=O)c2ccco2)CC1	inactive
CCOC(=O)c1ccc(NC(=O)Cn2cnc3cc(C)c(C)cc32)cc1	1.16 µM (active)
CCOC(=O)c1ccc2[nH]c3c(c2c1)CCCC3NC=O (stereo not given)	inactive
C=CCOC(=O)C1=C(C)NC(SCC(=O)OCC)=C(C#N)C1c1ccc(C)cc1 (stereo not given)	inactive
O=[N+]([O-])c1ccc(COc2ccccc2CN2CCOCC2)cc1	23.1 µM (active)
Cn1cc[n+](C)c1COc1ccc(C=O)cc1	inactive
Cc1nc(S(=O)(=O)c2ccc(Br)cc2)nc2c1CCC2	inactive
Cn1cccc1/C=N/NC(=O)c1ccc(OC(F)(F)C(F)F)cc1	inactive
O=C(Nc1nc(-c2cccnc2)cs1)c1ccccc1F	inactive
COc1ccc(C(C#N)Nc2ccc(C)cc2)cc1 (stereo not given)	inactive
CC(CO)N1CCS(=O)(=O)CC1 (stereo not given)	inactive
N#Cc1c(C(F)(F)F)cc(-c2cccs2)nc1N1CCCCC1	inactive
COc1ccc(NC(=O)c2cccc(Cl)c2)c[n+]1[O-]	inactive
COc1ccc(CCNC(=S)N2CCN(S(=O)(=O)c3ccc(F)cc3)CC2)cc1	inactive
COc1cc(OC)cc(C(=O)Nc2ccc(S(=O)(=O)Nc3cc(C)on3)cc2)c1	inactive
CSc1ncc(Sc2ccccc2)c(C(=O)O)n1	inactive
CN1OC[C@@H]2CN(C(=O)c3cccc4ccccc34)[C@H](c3ccc(N4CCCCC4)cc3)C[C@@H]21	inactive
Cc1ccc(C(=O)NCCSc2c(C)[nH]c3ccccc23)cc1C	18.4 µM (active)
COc1cc(=O)[nH]c(=O)n1C(=O)Cc1ccccc1	13 µM (active)
COc1cc(OC)cc(-c2sc3ccc(OC)cc3c2-c2ccc3cc[nH]c3c2)c1	inactive
Cc1cc(C(=O)CCl)c(C)n1CC1COc2ccccc2O1 (stereo not given)	2.06 µM (active)
COc1ccc(OC)c2[nH]c(=O)c(CCNC(=O)C(C)(C)C)cc12	inactive
CCOC(=O)C1=C(c2ccccc2)NC(=O)NC1c1cc(OC)c(OC)cc1OC (stereo not given)	inactive
O=C(CSc1nnc2c(n1)[nH]c1ccccc12)NC1CCCCC1	inactive
